# Data reported in PubChem BioAssay (NCATS).
# Values joined by “and” are separate entries in the source; they are usually repeats but may differ in a detail not shown here. Equal entries are not always repeated. Active and inactive are the calls of the source. Entries that show only a call come without a potency. Calls come from the whole dose curve; as a rule, active = well fitted inhibition curve with a large enough effect; inconclusive = small, poorly fitted or top-dose-only effect; inactive = no such curve, though single readings can be large or run the other way.
# Test: qHTS assay for measurement of the activity of small molecule inhibitors on Zika virus induced Caspase-3 activity in human astrocytoma cells (AID 1224859)
# Conditions: SNB-19 ZIKV-induced caspase-3/7, luminescence, 6 h; series mostly up to 45.7 µM
# Excerpt: National Center for Advancing Translational Sciences [NCATS]
# Johns Hopkins University School of Medicine
# Increase in the Caspase-3 activity indicates an activation of apoptosis cell death pathway caused by Zika virus infection in certain types of neuronal cells including human neural progenitor cells (hNPCs), astrocytes, and astrocytoma cell line (SNB-19). This cell-based caspase-3 activity assay measures the increased caspase-3 activity in the astrocytoma cell line (SNB-19) after a 6-hour Zika virus infection with a luminescence readout. A decrease in the luminescence signal in this assay by small molecule treatment indicates an inhibitory effect of that small molecule on the Zika virus induced caspase-3 activity that may correlate with its effect on reduction of Zika virus caused cell death.
# The medium for SNB-19 cells is composed of RPMI 1640 (ATCC, Cat.# 30-2001), 10% fetal bovine serum (FBS) (GE healthcare Life Sciences, Cat.# SH30071.03), and 1% Pen/Strep (Gibco, Cat.# 15140-122). A Caspase-Glo 3/7 assay kit (catalog number G8092; Promega, Madison, WI) was used to detect caspase-3 activity induced by Zika virus infection in human cells. The reagent mixture was reconstituted as described in the protocol from the manufacturer. Polystyrene tissue culture treated and PDL coated white plates were obtained from Greiner Bio-One (Monroe, NC). Cells were seeded in 384- or 1536-well assay plates and cultured at 37 C with 5% CO2 for 16 to 20 hours. The typical cell seeding density in the 1536-well plate assay is 250 cells/well in 3ul medium for SNB-19 cells in tissue culture treated plates. Compounds were added to cells and incubated for one hour before addition of ZIKV solution to cells (2 FFU/cell). After incubation at 37 C with 5% CO2 for 6 hours, the reagent mixture of Caspase-Glo 3/7 assay kit was added to each well, followed by incubation at room temperature for 30 minutes. The luminescence intensity of the assay plates was measured using a ViewLux plate reader (PerkinElmer). Data were normalized by using the cell-containing wells without ZIKV as a negative control (0% induction of caspase 3/7 activity) and wells containing ZIKV infected cells (Caspase-3 activity induced) as a positive control (100% induction of caspase 3 activity). The percentage inhibitions of the increased Caspase-3 activity by small molecule inhibitors were then calculated.
# Potency is the fitted concentration of half-maximal effect.
row,Structure (SMILES),Potency
1,Clc1ccccc1C(c1ccccc1)(c1ccccc1)n1ccnc1,inactive
2,CN(Cc1cnc2nc(N)nc(N)c2n1)c1ccc(C(=O)N[C@@H](CCC(=O)O)C(=O)O)cc1,inactive
3,Cc1cn([C@H]2C[C@H](N=[N+]=[N-])[C@@H](CO)O2)c(=O)[nH]c1=O,inactive
4,O=C1Cc2cc(CCN3CCN(c4nsc5ccccc45)CC3)c(Cl)cc2N1,inactive
5,CN(C)CCCN1c2ccccc2CCc2ccc(Cl)cc21,inactive
6,CS(=O)(=O)Nc1ccc([N+](=O)[O-])cc1Oc1ccccc1,inactive
7,COc1cc2nc(N(C)CCCNC(=O)C3CCCO3)nc(N)c2cc1OC (stereo not given),inactive
8,Nc1ccn([C@H]2CC[C@@H](CO)O2)c(=O)n1,inactive
9,O=C(CCCN1CCC(O)(c2ccc(Cl)cc2)CC1)c1ccc(F)cc1,inactive
10,CC(=O)OCC(CCn1cnc2cnc(N)nc21)COC(C)=O,inactive
11,O=C(c1ccc(F)cc1)C1CCN(CCn2c(=O)[nH]c3ccccc3c2=O)CC1,inactive
12,Cn1c(=O)c2[nH]cnc2n(C)c1=O,inactive
13,N[C@@H](Cc1c[nH]c2ccc(O)cc12)C(=O)O,inactive
14,CC(C)(Oc1ccc(C2CC2(Cl)Cl)cc1)C(=O)O (stereo not given),inactive
15,CC(C)NCC(O)c1ccc(O)c(O)c1 (stereo not given),inactive
16,CC(C)NCC(O)COc1ccc(CCOCC2CC2)cc1 (stereo not given),inactive
17,CC1COc2c(N3CCN(C)CC3)c(F)cc3c(=O)c(C(=O)O)cn1c23 (stereo not given),inactive
18,CN1CCC(=C2c3ccccc3CC(=O)c3sccc32)CC1,inactive
19,Cc1cc(C(C)(C)C)c(O)c(C)c1CC1=NCCN1,inactive
20,NC(CO)C(=O)NNCc1ccc(O)c(O)c1O (stereo not given),inactive

row,Structure (SMILES),Potency
1,COc1ccc(CCN(C)CCCC(C#N)(c2ccc(OC)c(OC)c2)C(C)C)cc1OC (stereo not given),inactive
2,Cn1ccc2cc3c(cc21)CCN3C(=O)Nc1cccnc1,inactive
3,COc1ccccc1OCC(O)CN1CCN(CC(=O)Nc2c(C)cccc2C)CC1 (stereo not given),inactive
4,Nc1c2c(nc3ccccc13)CCCC2,inactive
5,CC(C(=O)O)c1cccc(C(=O)c2ccccc2)c1 (stereo not given),inactive
6,NCCS(=O)(=O)O,inactive
7,Nc1nc2c(ncn2COC(CO)CO)c(=O)[nH]1,inactive
8,CN1C(C(=O)Nc2ccccn2)=C(O)c2ccccc2S1(=O)=O,inactive
9,CC(C)Cc1ccc(C(C)C(=O)O)cc1 (stereo not given),inactive
10,NCCCCCC(=O)O,inactive
11,NC12CC3CC(CC(C3)C1)C2,inactive
12,CN1CCN2c3ccccc3Cc3ccccc3C2C1 (stereo not given),inactive
13,Cc1ccc(-c2cc(C(F)(F)F)nn2-c2ccc(S(N)(=O)=O)cc2)cc1,inactive
14,NS(=O)(=O)c1cc2c(cc1Cl)NCNS2(=O)=O,inactive
15,CN(C)c1nc(N(C)C)nc(N(C)C)n1,inactive
16,C[C@H]1c2cccc(O)c2C(O)=C2C(=O)[C@]3(O)C(O)=C(C(N)=O)C(=O)[C@@H](N(C)C)[C@@H]3[C@@H](O)[C@@H]21,inactive
17,CN1CCN(C2=Nc3cc(Cl)ccc3Nc3ccccc32)CC1,inactive
18,OCCN1CCN(CCCN2c3ccccc3Sc3ccc(C(F)(F)F)cc32)CC1,inactive
19,O=C(Nc1ccc([N+](=O)[O-])cc1Cl)c1cc(Cl)ccc1O,2.82 µM (active) and 1.18 µM (active) and 1 µM (active)
20,CC12CC3CC(C)(C1)CC(N)(C3)C2,inactive
